High-throughput results deposited in PubChem BioAssay by National Center for Advancing Translational Sciences (NCATS).
TRHR PAM = qHTS for Small Molecule Agonists and Allosteric Enhancers of Human TRH Receptor: Primary Screen for Enhancers; TRHR cells, fluo-8 calcium fluorescence, EC20 TRH enhancement; enhancement, % at 2 µM; 360,000 tested, 0.66% active; AID 493056, 2011; in the data active means enhancement above about 30%
Target sequence (P34981 whole entry, looked up): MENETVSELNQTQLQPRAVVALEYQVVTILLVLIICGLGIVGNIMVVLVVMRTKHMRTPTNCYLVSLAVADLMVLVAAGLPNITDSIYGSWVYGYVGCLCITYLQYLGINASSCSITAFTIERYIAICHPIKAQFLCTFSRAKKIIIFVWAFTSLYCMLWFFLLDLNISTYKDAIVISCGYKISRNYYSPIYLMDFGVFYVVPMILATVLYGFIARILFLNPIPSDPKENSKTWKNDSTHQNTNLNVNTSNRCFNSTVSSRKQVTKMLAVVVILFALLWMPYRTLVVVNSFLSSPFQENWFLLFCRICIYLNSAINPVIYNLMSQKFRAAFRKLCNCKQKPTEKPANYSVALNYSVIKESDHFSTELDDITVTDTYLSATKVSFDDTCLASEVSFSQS
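TRHR-expressing cells loaded with fluo-8 calcium dye were read kinetically (ex 480/em 530) during compound addition, then stimulated with an EC20 of TRH (10 nM final). Enhancement of the Gq-mediated intracellular calcium response was scored.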
D1 antag = Antagonist of Human D 1 Dopamine Receptor: qHTS; D(1A) dopamine receptor (Homo sapiens), P21728; HEK293 TREx D1 cells, calcium flux, dopamine EC80; hits give low values; activity change, negative = inhibition, % at 10 µM; 360,000 tested, 3.2% active; AID 504652, 2011; in the data active means activity change below about -30%
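Cells carrying a force-coupled, tetracycline-inducible human D1 receptor report calcium flux. Each well gets a 10 s baseline, compound with 180 s monitoring, then an EC80 dopamine stimulus with a second 180 s kinetic read.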
D1 PAM = Potentiators of Human D1 Dopamine Receptor: qHTS. D(1A) dopamine receptor (Homo sapiens), P21728. HEK293 TREx D1 cells, calcium flux, dopamine EC20 potentiation. potentiation, % at 10 µM. 360,000 tested, 0.036% active; in the data active means potentiation above about 30%
D1 agonist = Allosteric Agonists of the Human D1 Dopamine Receptor: qHTS. D(1A) dopamine receptor (Homo sapiens), P21728. HEK293 T-REx D1 cells, calcium flux, agonist mode. activation, % at 2 µM. 360,000 tested, 1% active
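Tetracycline-induced HEK293 TREx D1 cells, force-coupled to calcium signalling, were dye-loaded with a no-wash calcium kit. Compound was pin-added after a 10 s baseline. Fluorescence was read kinetically at 1 cycle/s for 180 s, with calcium rises flagged as agonism.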
TRHR ag = qHTS for Small Molecule Agonists and Allosteric Enhancers of Human TRH Receptor: Primary Screen for Agonists; Thyrotropin-releasing hormone receptor (Homo sapiens), P34981; TRHR cells, calcium flux fluo-8, FDSS agonist mode; activation, % at 2 µM; 360,000 tested, 0.18% active; AID 493084, 2011
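Agonist-mode FDSS calcium read (Ex 480/Em 530, 1 s cycles) in 1536-well TRHR cells with fluo-8 dye, after 10-cycle baseline and 23 nL compound addition; TRH at EC20 (10 nM final) added afterwards for the enhancer phase.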
Hits are given with their value; - = inactive; . = not tested or not shown; ! = not active in a repeat. An excerpt weighted towards active compounds, which were near 4.7% of everything screened. Unless noted, no stated cut-off is given here; in the data, active means activation above about 30%; inactive means the rest.

SMILES | TRHR PAM | D1 antag | D1 PAM | D1 agonist | TRHR ag
COc1ccc(N2C(=O)[C@@H]3[C@H](C2=O)[C@H](C(C)=O)N2c4ccccc4C=C[C@@H]32)cc1 | - | - | - | - | -
Cc1cc2c(s1)c1cnn(Cc3c(F)c(F)cc(F)c3F)c(=O)c1n2C | - | - | - | - | -
CSc1ccc(C2c3c(oc4ccc(F)cc4c3=O)C(=O)N2c2ccc(C)cn2)cc1 (stereo unspecified) | - | - | - | - | -
O=C(N1CCOCC1)C12CC3CC(C1)CC(n1cnc(Cl)n1)(C3)C2 | 32.5 | - | - | - | -
CC(C(=O)N1CCCCC1)N1C(=O)c2ccccc2C1=O (stereo unspecified) | - | - | - | - | -
Cc1cc2c(c(=O)o1)C(Cc1ccccc1)C(C#N)=C(N)O2 (stereo unspecified) | - | -56 | - | - | -
CCN(CC)CCNC(=O)CCn1c(=O)c2cccn2c2cccnc21 | - | - | - | - | -
Cc1cc(NC(=O)c2cc(-c3cccs3)on2)no1 | - | -42 | - | - | -
CCOC(=O)Cc1sc(N)nc1C | - | - | - | - | -
COc1ccc(CCNC(=O)CSc2cn(Cc3ccccc3)c3ccccc23)cc1OC | - | - | - | - | -
CCNC(=S)N(CCc1c(C)[nH]c2ccc(Cl)cc12)Cc1cccnc1 | - | -43 | - | - | -
CSc1nn(Cc2ccc(Br)cc2)c(N(C(C)=O)C(C)=O)c1S(=O)(=O)c1ccccc1 | - | - | - | - | -
Cc1cc(C(=O)OCC(=O)N2CC(C)OC(C)C2)c(C)n1-c1ccccc1 (stereo unspecified) | - | -65 | . | - | -
CCOC(=O)C1=C(O)/C(=C\c2cc(C)n(-c3ccc(F)cc3)c2C)N=C1C | - | -32 | - | - | -
CN(Cc1ccccc1)C(=O)c1ccc(NC(=O)Cc2cccc(NC(=O)C3CCCN(C(=O)CCc4ccccc4)C3)c2)cc1 (stereo unspecified) | - | -33 | - | - | -
COc1cc(NC(C)=O)c2ncccc2c1NC(C)=O | - | -36.4 | - | - | -
CCCc1cc(N2CCN(c3ccc(OC)cc3)CC2)n2cnnc2n1 | - | -33 | - | - | -
CCc1nc2ccc(C(=O)Nc3cccc(C(C)=O)c3)cc2nc1CC | - | - | - | - | -
CCN1CCN(CCCOc2ccc(Cl)cc2Br)CC1 | - | - | - | 59 | -
O=C(Nc1ccccc1Oc1cccnc1)C1CCCN(C/C=C/c2ccc(F)cc2)C1 (stereo unspecified) | - | -30 | - | - | -
CCOC(=O)c1cccc(NC(=O)c2ncoc2-c2ccco2)c1 | - | -39 | - | - | -
COc1ccc(CNC(=O)c2ccc3c(c2)CCN3S(=O)(=O)c2ccc(C)cc2)cc1 | - | - | - | - | -
CN(CC1CCCN(CCc2cccc(C(F)(F)F)c2)C1)C(=O)c1ccco1 (stereo unspecified) | - | -39.8 | - | - | -
Cc1ccc(Cc2nc3ccccc3nc2SCC(=O)NCCc2ccccc2)cc1 | - | - | - | - | -
CC(=O)c1ccc(N2CCN(C(=O)CCCCn3c(=O)[nH]c4ccccc4c3=O)CC2)cc1 | - | -32 | - | - | -
SMILES | TRHR PAM | D1 antag | D1 PAM | D1 agonist | TRHR ag
O=C(NNC(=S)Nc1ccccc1C(F)(F)F)C1CC1 | - | -36.6 | - | - | -
Cc1ccc2c(=O)cc(C(=O)Nc3sc4c(c3C(=O)NCc3ccco3)CCC4)oc2c1 | - | - | - | - | -
Cc1[nH][nH]c(=O)c1C(c1ccc(-c2cccc(Cl)c2)o1)c1c(C)[nH][nH]c1=O | - | - | - | - | -
Cc1ccccc1OCC(=O)OCc1cc(=O)n2nc(C3CCCCC3)sc2n1 | - | - | - | - | -
O=[N+]([O-])C(C1CCS(=O)(=O)C1)C1CCS(=O)(=O)C1 (stereo unspecified) | - | -32.9 | - | - | -
Cc1csc2nc3cc(C(N)=O)ccc3c(=O)n12 | - | -44.3 | - | - | -
CCOC(=O)c1cccc(NC(=O)c2cc3cc4ccc(C)cc4nc3o2)c1 | - | - | - | - | -
O=C(NCc1ccccc1)c1ccc(C2SCC(=O)N2Cc2ccccc2)cc1 (stereo unspecified) | - | - | - | 34 | -
Cc1ccc(CNC(=O)c2cccc(-n3cnnn3)c2)cc1 | 30 | - | - | - | -
O=S(=O)(NCC(c1ccco1)N1CCCCC1)c1ccccc1C(F)(F)F (stereo unspecified) | - | -41.9 | - | - | -
COc1cccc(CNC(=O)c2ccc3c(c2)sc2nc(-c4ccccc4)cn23)c1OC | - | - | - | - | -
CN(C(=O)NCc1noc2ccccc12)c1cccc(Cl)c1 | - | - | - | - | -
Cc1ccc(S(=O)(=O)NC(N)=NCCC[C@@H](N)C(=O)Nc2cc(C(F)(F)F)ccc2Cl)cc1 | - | - | - | - | -
CCCCC(OC(=O)CNC(=O)c1ccccc1)C(=O)Nc1cc(C(F)(F)F)ccc1Cl (stereo unspecified) | - | - | - | - | -
COc1ccc(S(=O)(=O)c2c(Nc3c(C)cccc3C)sc(C(=O)c3ccc(F)cc3)c2N)cc1 | - | - | - | 52.2 | -
COc1ccc(/C=C/c2nc(C#N)c(N3CCN(c4ccccc4)CC3)o2)cc1OC | - | - | - | - | -
COC(=O)c1ccc(NC(=O)CCNS(=O)(=O)c2cccc3nsnc23)cc1 | - | - | - | - | -
CCOc1ccc(N/C(SCc2cccc([N+](=O)[O-])c2)=C(/C#N)C(N)=O)cc1 | - | - | - | - | -
CCc1cccc(C)c1NC(=O)c1cc(S(=O)(=O)N2CCOCC2)cn1C | - | - | - | - | -
Cc1ccc(-c2nnc(Nc3ccc(Br)cc3)c3ccccc23)cc1S(=O)(=O)N1CCOCC1 | - | - | - | - | -
COc1cc2oc(=O)c(CC(=O)N3CCCCC3)c(C)c2cc1Cl | - | - | - | - | -
O=C(Nc1ccc(C(=O)OCc2cc(=O)n3c4c(sc3n2)CCCC4)cc1)c1cccc(F)c1 | - | - | - | - | -
CNc1ccc(C(=O)OCC(=O)Nc2ccnn2C(C)C)cc1[N+](=O)[O-] | - | -42 | - | - | -
Cc1cc(NS(=O)(=O)c2ccc(NC(=O)COc3c(C)cc(Br)cc3C)cc2)no1 | - | - | - | 88.2! | -
O=C(NCCc1ccc(C(F)(F)F)cc1)C1CCC(=O)N(CCCN2CCCC2=O)C1 (stereo unspecified) | - | -40 | - | - | -
SMILES | TRHR PAM | D1 antag | D1 PAM | D1 agonist | TRHR ag
CCOc1ccc(NC(=O)CSc2oc(-c3cccs3)nc2S(=O)(=O)c2ccc(Cl)cc2)cc1 | - | - | - | - | -
Cc1cc(C)cc(OCc2nc(-c3cccnc3)no2)c1 | - | -30.4 | - | - | -
O=C(COC(=O)c1cccc2c1C(=O)c1ccccc1C2=O)NC1CCCCC1 | - | -78 | - | - | -
CNS(=O)(=O)c1cn(CC(=O)N2CCN(c3ccc(C)cc3C)CC2)cc1S(=O)(=O)NC | - | - | - | - | -
CN(Cc1ccccc1)C(=O)Cn1ncc2c3ccccc3n(Cc3cccc(Cl)c3)c2c1=O | - | - | - | - | -
CCN(c1ccccc1)S(=O)(=O)c1ccc(C(=O)N(CCCN(C)C)c2nc3cc4c(cc3s2)OCO4)cc1 | - | - | - | 42 | -
